# Data as given in the supplement of paper PMC8728848.
# The sample as a whole holds a higher share of the strongest signals than the screen did.
# B1: Als3-2 (Candida albicans) (protein)
# chain: KTITGVFNSFNSLTWSNAATYNYKGPGTPTWNAVLGWSLDGTSASPGDTFTLNMPCVFKFTTSQTSVDLTAHGVKYATCQFQAGEEFMTFSTLTCTVSNTLTPSIKALGTVTLPLAFNVGGTGSSVDLEDSKCFTAGTNTVTFNDGGKKISINVDFERSNVDPKGYLTD
# Key:
# Test in all cases: glycan array binding signal (z-score within array); higher = stronger binding
# Conditions in all cases: glycan notation: IUPAC condensed, linker removed
# [1] = target: Fuc(a1-2)Gal(b1-3)GlcNAc(b1-2)Man(a1-3)[Fuc(a1-2)Gal(b1-3)GlcNAc(b1-2)Man(a1-6)]Man(b1-4)GlcNAc(b1-4)GlcNAc
# How it was run: (§1)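 From the Consortium for Functional Glycomics database, 3228 arrays were curated, keeping only those whose protein sequence was available. Binding is given as a within-array Z-score averaged across arrays sharing a protein sequence and across linkers. Negative Z-scores can be read as non-binding.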
# [2] = target: Fuc(a1-2)Gal(b1-4)GlcNAc(b1-3)GalNAc
# How it was run: as §1
# [3] = target: Fuc(a1-2)[Gal(a1-3)]Gal(b1-4)Glc
# How it was run: as §1
# [4] = target: Fuc(a1-2)[GalNAc(a1-4)]Gal(b1-4)GlcNAc
# How it was run: as §1
# [5] = target: Fuc(a1-3)[Gal(b1-4)]GlcNAc(b1-3)Gal(b1-3)[Fuc(a1-4)]GlcNAc
# How it was run: as §1
# [6] = target: Fuc(a1-3)[Gal3S(b1-4)]Glc
# How it was run: as §1
# [7] = target: Fuc(a1-3)[GalNAc(b1-4)]GlcNAc6S
# How it was run: as §1
# Gal(a1-3)GalNAc = target: Gal(a1-3)GalNAc
# How it was run: as §1
# Gal(a1-6)Glc = target: Gal(a1-6)Glc
# How it was run: as §1
# Gal(b1-3)GalNAc = target: Gal(b1-3)GalNAc
# How it was run: as §1
# [8] = target: Gal(b1-3)GlcNAc(a1-3)Gal(b1-4)GlcNAc
# How it was run: as §1
# [9] = target: Gal(b1-3)GlcNAc(b1-3)Gal(b1-4)GlcNAc(b1-2)Man(a1-3)[Gal(b1-3)GlcNAc(b1-3)Gal(b1-4)GlcNAc(b1-2)Man(a1-6)]Man(b1-4)GlcNAc(b1-4)GlcNAc
# How it was run: as §1
# [10] = target: Gal(b1-3)GlcNAc(b1-3)Gal(b1-4)GlcNAc(b1-6)[Gal(b1-3)GlcNAc(b1-3)]Gal(b1-4)Glc
# How it was run: as §1
# [11] = target: Gal(b1-3)[Fuc(a1-4)]GlcNAc(b1-3)Gal(b1-4)[Fuc(a1-3)]GlcNAc
# How it was run: as §1
# Gal(b1-4)Gal = target: Gal(b1-4)Gal
# How it was run: as §1
# [12] = target: Gal(b1-4)GlcNAc(b1-2)Man(a1-3)[Man(a1-6)]Man(b1-4)GlcNAc(b1-4)GlcNAc
# How it was run: as §1
# [13] = target: Gal(b1-4)GlcNAc(b1-3)Gal(b1-4)GlcNAc(b1-3)Gal(b1-4)GlcNAc(b1-2)Man(a1-3)[Gal(b1-4)GlcNAc(b1-3)Gal(b1-4)GlcNAc(b1-3)Gal(b1-4)GlcNAc(b1-2)Man(a1-6)]Man(b1-4)GlcNAc(b1-4)GlcNAc
# How it was run: as §1
# [14] = target: Gal(b1-4)GlcNAc(b1-3)Gal(b1-4)GlcNAc(b1-3)Gal(b1-4)GlcNAc(b1-3)Gal(b1-4)GlcNAc(b1-3)Gal(b1-4)GlcNAc(b1-2)Man(a1-3)[Gal(b1-4)GlcNAc(b1-3)Gal(b1-4)GlcNAc(b1-3)Gal(b1-4)GlcNAc(b1-3)Gal(b1-4)GlcNAc(b1-3)Gal(b1-4)GlcNAc(b1-2)Man(a1-6)]Man(b1-4)GlcNAc(b1-4)GlcNAc
# How it was run: as §1
# [15] = target: Gal(b1-4)GlcNAc(b1-3)Gal(b1-4)GlcNAc(b1-3)Gal(b1-4)GlcNAc(b1-3)Gal(b1-4)GlcNAc(b1-3)Gal(b1-4)GlcNAc(b1-2)Man(a1-3)[Gal(b1-4)GlcNAc(b1-3)Gal(b1-4)GlcNAc(b1-3)Gal(b1-4)GlcNAc(b1-3)Gal(b1-4)GlcNAc(b1-3)Gal(b1-4)GlcNAc(b1-2)Man(a1-6)]Man(b1-4)GlcNAc(b1-4)[Fuc(a1-6)]GlcNAc
# How it was run: as §1
# [16] = target: Gal(b1-4)GlcNAc(b1-3)Gal(b1-4)GlcNAc(b1-3)Gal(b1-4)GlcNAc(b1-3)Gal(b1-4)GlcNAc(b1-3)Gal(b1-4)GlcNAc(b1-2)[Gal(b1-4)GlcNAc(b1-3)Gal(b1-4)GlcNAc(b1-3)Gal(b1-4)GlcNAc(b1-3)Gal(b1-4)GlcNAc(b1-3)Gal(b1-4)GlcNAc(b1-6)]Man(a1-6)[Gal(b1-4)GlcNAc(b1-3)Gal(b1-4)GlcNAc(b1-3)Gal(b1-4)GlcNAc(b1-3)Gal(b1-4)GlcNAc(b1-3)Gal(b1-4)GlcNAc(b1-2)Man(a1-3)]Man(b1-4)GlcNAc(b1-4)[Fuc(a1-6)]GlcNAc
# How it was run: as §1
# [17] = target: Gal(b1-4)GlcNAc(b1-6)Gal(b1-4)GlcNAc
# How it was run: as §1
# Gal3S(b1-4)GlcNAc = target: Gal3S(b1-4)GlcNAc
# How it was run: as §1
# Gal6S(b1-3)GlcNAc = target: Gal6S(b1-3)GlcNAc
# How it was run: as §1
# GalNAc(b1-4)GlcNAc = target: GalNAc(b1-4)GlcNAc
# How it was run: as §1
# [18] = target: GlcNAc(b1-2)[GlcNAc(b1-6)]Man(a1-6)[GlcNAc(b1-4)][GlcNAc(b1-2)Man(a1-3)]Man(b1-4)GlcNAc(b1-4)GlcNAc
# How it was run: as §1
# [19] = target: GlcNAc(b1-3)Gal(b1-4)GlcNAc(b1-3)Gal(b1-4)GlcNAc(b1-3)Gal(b1-4)GlcNAc(b1-3)Gal(b1-4)GlcNAc(b1-2)Man(a1-3)[GlcNAc(b1-3)Gal(b1-4)GlcNAc(b1-3)Gal(b1-4)GlcNAc(b1-3)Gal(b1-4)GlcNAc(b1-3)Gal(b1-4)GlcNAc(b1-2)Man(a1-6)]Man(b1-4)GlcNAc(b1-4)[Fuc(a1-6)]GlcNAc
# How it was run: as §1
# GlcNAc(b1-4)GlcNAc = target: GlcNAc(b1-4)GlcNAc
# How it was run: as §1
# Kdn(a2-3)Gal(b1-4)Glc = target: Kdn(a2-3)Gal(b1-4)Glc
# How it was run: as §1
# Kdn(a2-3)Gal(b1-4)GlcNAc = target: Kdn(a2-3)Gal(b1-4)GlcNAc
# How it was run: as §1
# Man(a1-2)Man(a1-3)Man = target: Man(a1-2)Man(a1-3)Man
# How it was run: as §1
# [20] = target: Man(a1-2)Man(a1-3)[Man(a1-2)Man(a1-6)]Man(a1-6)[Man(a1-2)Man(a1-2)Man(a1-3)]Man
# How it was run: as §1
# [21] = target: Neu5Ac(a2-3)Gal(b1-3)GalNAc(b1-3)Gal(a1-4)Gal(b1-4)Glc
# How it was run: as §1
# [22] = target: Neu5Ac(a2-3)Gal(b1-3)GlcNAc(b1-6)GalNAc
# How it was run: as §1
# [23] = target: Neu5Ac(a2-3)Gal(b1-3)[Fuc(a1-4)]GlcNAc(b1-3)Gal(b1-3)[Fuc(a1-4)]GlcNAc
# How it was run: as §1
# [24] = target: Neu5Ac(a2-3)Gal(b1-4)GlcNAc(b1-2)Man(a1-3)[Neu5Ac(a2-6)Gal(b1-4)GlcNAc(b1-2)Man(a1-6)]Man(b1-4)GlcNAc(b1-4)GlcNAc
# How it was run: as §1
# [25] = target: Neu5Ac(a2-3)Gal(b1-4)GlcNAc(b1-2)[Neu5Ac(a2-3)Gal(b1-4)GlcNAc(b1-4)]Man(a1-3)[GlcNAc(b1-4)][Neu5Ac(a2-3)Gal(b1-4)GlcNAc(b1-2)[Neu5Ac(a2-3)Gal(b1-4)GlcNAc(b1-6)]Man(a1-6)]Man(b1-4)GlcNAc(b1-4)GlcNAc
# How it was run: as §1
# [26] = target: Neu5Ac(a2-3)Gal(b1-4)GlcNAc(b1-3)Gal(b1-4)GlcNAc(b1-3)[Neu5Ac(a2-3)Gal(b1-4)GlcNAc(b1-3)Gal(b1-4)GlcNAc(b1-6)]GalNAc
# How it was run: as §1
# [27] = target: Neu5Ac(a2-3)Gal(b1-4)[Fuc(a1-3)]GlcNAc(b1-2)Man
# How it was run: as §1
# [28] = target: Neu5Ac(a2-3)[GalNAc(b1-4)]Gal(b1-4)GlcNAc
# How it was run: as §1
# [29] = target: Neu5Ac(a2-6)Gal(b1-4)GlcNAc(b1-3)Gal(b1-4)[Fuc(a1-3)]GlcNAc(b1-3)Gal(b1-4)[Fuc(a1-3)]GlcNAc
# How it was run: as §1
# [30] = target: Neu5Ac(a2-8)Neu5Ac(a2-8)Neu5Ac
# How it was run: as §1
# Neu5Gc(a2-3)Gal(b1-4)Glc = target: Neu5Gc(a2-3)Gal(b1-4)Glc
# How it was run: as §1
# [31] = target: Neu5Gc(a2-3)Gal(b1-4)[Fuc(a1-3)]GlcNAc
# How it was run: as §1
# [32] = target: Neu5Gc(a2-8)Neu5Gc(a2-6)Gal(b1-4)GlcNAc
# How it was run: as §1
binder,measurement,setting,value
B1,glycan array binding signal (z-score),[1],7.12
same,glycan array binding signal (z-score),[2],9.17
same,glycan array binding signal (z-score),[3],-0.338
same,glycan array binding signal (z-score),[4],-0.444
same,glycan array binding signal (z-score),[5],3.23
same,glycan array binding signal (z-score),[6],-0.64
same,glycan array binding signal (z-score),[7],0.076
same,glycan array binding signal (z-score),Gal(a1-3)GalNAc,-0.308
same,glycan array binding signal (z-score),Gal(a1-6)Glc,-0.625
same,glycan array binding signal (z-score),Gal(b1-3)GalNAc,-0.398
same,glycan array binding signal (z-score),[8],-0.203
same,glycan array binding signal (z-score),[9],2.3
same,glycan array binding signal (z-score),[10],-0.603
same,glycan array binding signal (z-score),[11],-0.461
same,glycan array binding signal (z-score),Gal(b1-4)Gal,-0.552
same,glycan array binding signal (z-score),[12],0.449
same,glycan array binding signal (z-score),[13],3.26
same,glycan array binding signal (z-score),[14],5.24
same,glycan array binding signal (z-score),[15],3.26
same,glycan array binding signal (z-score),[16],3.16
same,glycan array binding signal (z-score),[17],1.11
same,glycan array binding signal (z-score),Gal3S(b1-4)GlcNAc,0.36
same,glycan array binding signal (z-score),Gal6S(b1-3)GlcNAc,3.68
same,glycan array binding signal (z-score),GalNAc(b1-4)GlcNAc,0.934
same,glycan array binding signal (z-score),[18],-0.7
same,glycan array binding signal (z-score),[19],3.13
same,glycan array binding signal (z-score),GlcNAc(b1-4)GlcNAc,0.531
same,glycan array binding signal (z-score),Kdn(a2-3)Gal(b1-4)Glc,-0.075
same,glycan array binding signal (z-score),Kdn(a2-3)Gal(b1-4)GlcNAc,-0.528
same,glycan array binding signal (z-score),Man(a1-2)Man(a1-3)Man,-0.511
same,glycan array binding signal (z-score),[20],-0.73
same,glycan array binding signal (z-score),[21],-0.583
same,glycan array binding signal (z-score),[22],1.45
same,glycan array binding signal (z-score),[23],-0.524
same,glycan array binding signal (z-score),[24],-0.401
same,glycan array binding signal (z-score),[25],3.2
same,glycan array binding signal (z-score),[26],6.15
same,glycan array binding signal (z-score),[27],0.73
same,glycan array binding signal (z-score),[28],-0.449
same,glycan array binding signal (z-score),[29],-0.584
same,glycan array binding signal (z-score),[30],-0.398
same,glycan array binding signal (z-score),Neu5Gc(a2-3)Gal(b1-4)Glc,0.047
same,glycan array binding signal (z-score),[31],-0.059
same,glycan array binding signal (z-score),[32],-0.628
